# “And” between values parts separate entries of the source, which are not always exact repeats. Equal entries are not always repeated. The source made the active and inactive calls. The calls were made as follows: active = hit-call score of the fitted dose curve at least 0.9, where 1 is the maximum; inactive = score below 0.9.
# Read-out: Collagen III, COL3A1 (gene 1281)
# Test: BSK_hDFCGF_CollagenIII: BioMAP Diversity Plus: hDFCGF Assay for Collagen III Biomarker Activity (AID 2283056)
# Settings: primary human foreskin fibroblasts; actives raise or lower the signal
# Protocol: BSK_hDFCGF is a cell-based, multiplexed-readout assay that uses foreskin fibroblast, a human skin primary cell, with measurements taken at 24 hours after chemical dosing in a 96-well plate.BSK_hDFCGF_CollagenIII is an assay component measured in the BSK_hDFCGF assay. It measures Collagen antibody related to regulation of gene expression using ELISA technology.Data from the assay component BSK_hDFCGF_CollagenIII was analyzed into 1 assay endpoint. This assay endpoint, BSK_hDFCGF_CollagenIII, was analyzed with bidirectional fitting relative to DMSO as the negative control and baseline of activity. Using a type of binding reporter, gain or loss-of-signal activity can be used to understand changes in the signaling as they relate to the gene COL3A1. Furthermore, this assay endpoint can be referred to as a primary readout, because this assay has produced multiple assay endpoints where this one serves a signaling function. To generalize the intended target to other relatable targets, this assay endpoint is annotated to the cell adhesion molecules intended target family, where the subfamily is collagen.
# The levels of cell surface (or secreted, indicated by the prefix "s") biomarker endpoints were measured by ELISA. Overt cytotoxicity to cells in confluent adherent cultures (all systems other than the BT system) was assessed by measuring total protein levels using sulforhodamine B (SRB) staining in parallel cultures at the time of biomarker measurements, indicated as SRB endpoints. For proliferation assays for adherent cell types, individual cell types are cultured at sub-confluence and relative cell numbers quantified by SRB staining at time points optimized for each system (48 h: 3C and CASM3C systems; 72 h: BT and HDF3CGF systems; 96 h: SAg system). SRB was performed by staining cells with 0.1% SRB after fixation with 10% TCA and reading wells at 560 nm.Viability and proliferation of PBMC (T cells) was quantified by Alamar Blue reduction for the SAg and BT systems. For PBMC viability (referred to as PBMC Cytotoxicity within the assay endpoint names), cells were plated (75,000/well in a 96-well plate) and then chemical samples added for 1 h before addition of activators, SEB and TSST-1 (20 ng/mL final concentration each). Cells were incubated for 90 h. Then, Alamar Blue (20 uL/well) (Invitrogen, Cat DAL1100) was added for 6 h, and the plates were read with a fluorescence microplate reader at 546/580 nm (excitation/emission). For PBMC proliferation, cells were plated and activated as above but incubated for only 16 h prior to addition of Alamar Blue. Plates were read after 6 h.
Compound,AC50,outcome
ClC1=C(Cl)C2(Cl)C3C(Cl)C=CC3C1(Cl)C2(Cl)Cl (stereo not given),6.97 µM (active),–
CCCCCCCCOC(=O)c1ccc(C(=O)OCCCCCCCC)c(C(=O)OCCCCCCCC)c1,–,inactive
COP(=S)(OC)SCN1C(=O)c2ccccc2C1=O,–,inactive
CC(O)CCO (stereo not given),–,inactive
C[N+](C)(C)CC1CO1 (stereo not given),–,inactive
Nc1ccc(Cl)cc1N,–,inactive
c1ccc(C2CO2)cc1 (stereo not given),–,inactive
CC(C)COC(=O)c1ccccc1C(=O)OCC(C)C,23.9 µM (active),–
Clc1ccc(Cl)c(Cl)c1,–,inactive
O=C(O)C1C2CCC(O2)C1C(=O)O (stereo not given),24.3 µM (active),–
CC(C)(C)OOC(=O)c1ccccc1,35.1 µM (active),–
Cc1ccc(N=C=O)cc1N=C=O,–,inactive
c1ccc(NNc2ccccc2)cc1,–,inactive
Oc1ccccc1Cl,–,inactive
c1ccc2c(c1)-c1cccc3cccc-2c13,16.4 µM (active),–
CN(C)C(=O)Nc1ccc(Cl)cc1,–,inactive
Brc1ccc(Oc2ccccc2)cc1,–,inactive
CC(C)(C)OOC(C)(C)CCC(C)(C)OOC(C)(C)C,–,inactive
O=C(Oc1ccc(Br)cc1)N1CCN2CCC1CC2,–,inactive
Nc1ccc(Oc2ccc(N)cc2)cc1,–,inactive

Compound,AC50,outcome
CC(C)N(Cc1ccccc1)C(=O)C(C)(C)C,–,inactive
CCOC(=O)[C@]1(c2ccccc2)Oc2ccccc2[C@@H]1N,31.9 µM (active),–
O=C(Nc1ccccc1)c1ccccc1I,–,inactive
COC(=O)Nc1nc2ccccc2[nH]1,–,inactive
CCC[CH2][Sn]([Cl])([CH2]CCC)[CH2]CCC,0.316 µM (active),–
OCCOCCO,–,inactive
c1ccc2c(c1)oc1ccccc12,–,inactive
Nc1ccc(N=Nc2ccccc2)cc1,20 µM (active),–
Cc1cccc(N)c1N,–,inactive
CCCCC(CC)COC(=O)c1ccc(C(=O)OCC(CC)CCCC)c(C(=O)OCC(CC)CCCC)c1 (stereo not given),–,inactive
CC(C)(O)c1cnn2c(-c3ccc(F)c(-c4c(F)cccc4C#N)c3)cnc2n1,5.96 µM (active),–
Nc1cc(Cl)cc(C(=O)O)c1Cl,–,inactive
CCN(CC)CCO,–,inactive
CCNS(=O)(=O)C(F)(F)C(F)(F)C(F)(F)C(F)(F)C(F)(F)C(F)(F)C(F)(F)C(F)(F)F,5.82 µM (active) and 18.6 µM (active) and 22 µM (active),–
C[C@]12C=CC3=C4CCC(=O)C=C4CC[C@H]3[C@@H]1CC[C@@H]2O,–,inactive
O=Cc1ccco1,–,inactive
CCC12COCN1COC2,–,inactive
CC(C)(OOC(C)(C)c1ccccc1)c1ccccc1,12.8 µM (active),–
Cc1ccc([N+](=O)[O-])cc1,–,inactive
Nc1ccc([N+](=O)[O-])cc1,–,inactive

# Source: PubChem BioAssay (EPA / NIEHS)
